USP28 inh = inhibitors of human USP28 deubiquitinase | purified USP28, Ub-rhodamine cleavage fluorescence, 30 min | AID 1645857, 2021 | Ubiquitin carboxyl-terminal hydrolase 28 (Homo sapiens), Q96RU2 | inhibition, % at 25 µM | hit rate 3% among 47,000
USP17 inh = inhibitors of human USP17 deubiquitinase | Ubiquitin carboxyl-terminal hydrolase 17-like protein 5 (Homo sapiens), A8MUK1 | hit rate 6.5% among 47,000 | inhibition, % at 50 µM | purified USP17, Ub-rhodamine cleavage fluorescence, 3 h | AID 1645855, 2021
Target sequence (A8MUK1 whole entry, looked up): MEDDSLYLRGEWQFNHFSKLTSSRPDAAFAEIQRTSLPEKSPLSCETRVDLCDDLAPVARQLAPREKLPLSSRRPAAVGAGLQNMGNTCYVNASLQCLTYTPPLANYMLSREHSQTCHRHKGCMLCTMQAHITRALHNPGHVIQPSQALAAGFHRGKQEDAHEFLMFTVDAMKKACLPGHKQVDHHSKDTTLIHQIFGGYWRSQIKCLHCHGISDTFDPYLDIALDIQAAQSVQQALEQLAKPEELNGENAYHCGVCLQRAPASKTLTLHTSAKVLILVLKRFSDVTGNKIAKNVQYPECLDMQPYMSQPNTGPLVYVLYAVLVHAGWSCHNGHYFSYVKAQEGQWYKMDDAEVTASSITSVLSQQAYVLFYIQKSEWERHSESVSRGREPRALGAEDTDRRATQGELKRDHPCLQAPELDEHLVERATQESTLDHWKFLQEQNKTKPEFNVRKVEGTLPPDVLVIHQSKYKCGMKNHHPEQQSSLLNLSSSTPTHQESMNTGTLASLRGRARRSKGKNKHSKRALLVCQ
USP8 block = inhibitors of human USP8 deubiquitinase. Ubiquitin carboxyl-terminal hydrolase 8 (Homo sapiens), P40818. purified USP8, Ub-rhodamine cleavage fluorescence, 30 min. inhibition, % at 20 µM. hit rate 4.2% among 47,000
USP30 block = inhibitors of human USP30 deubiquitinase | Ubiquitin carboxyl-terminal hydrolase 30 (Homo sapiens), Q70CQ3 | hit rate 5.3% among 47,000 | purified USP30, Ub-rhodamine cleavage fluorescence | inhibition, % at 25 µM
* marks the source's active call; other numbers are inactive results; i = inactive; . = not tested or not shown. Shown are actives, neighbours in structure and some others; about 14% of the full set was active somewhere. No stated cut-off is given here; in the data, active means inhibition above about 30%; inactive means the rest.

SMILES	USP28 inh	USP17 inh	USP8 block	USP30 block
COc1ccc(N(C)S(=O)(=O)c2cccc(C(=O)OCC(=O)N(Cc3ccccc3)C(C)C)c2)cc1	13	14	22	30*
Cc1c(Cl)cccc1NC(=O)CN1c2ccccc2S(=O)(=O)c2ccccc21	.	-21	-10	.
CCOc1ccccc1NC(=O)Cn1c(=O)n(CCCCC(=O)NCc2ccccc2OC)c(=O)c2ccccc21	-4	2	2	-2
Cc1cc(C(=O)CN2CCN(Cc3ccc4c(c3)OCO4)CC2)c(C)n1-c1ccc2c(c1)OCO2	18	55*	21	-16
CC1CCc2c(sc3nc(SCC(=O)NCc4ccco4)[nH]c(=O)c23)C1 (stereo not given)	-6	0	-4	-20
Cc1ccc(OCCn2c(=N)n(C(C)C)c3ccccc32)cc1	78*	8	15	28
CC(=O)N1c2ccc(S(=O)(=O)N3CCC(C(=O)N(C)Cc4ccco4)CC3)cc2CC1C (stereo not given)	2	-8	4	-6
COc1cccc(NC(=O)CN2C(=O)C(C(=O)N3CCCC3)Sc3ccccc32)c1 (stereo not given)	-5	-14	-6	-3
O=[N+]([O-])c1ccccc1-c1nc(-c2ccc(Cl)cc2)no1	0	5	-9	3
Cc1c(-c2ccc(C#N)cc2)oc2ccc(Br)cc2c1=O	0	70*	5	-4
c1ccc2c(-c3nc(C4CC4)no3)nnc(NCc3ccncc3)c2c1	4	53*	3	29
CC(C)C(NS(=O)(=O)c1ccc2c(c1)OCCO2)C(=O)Nc1cccc(F)c1 (stereo not given)	27	44*	21	39*
Cc1ccc(NC(=O)CCc2nc(CSc3nnc(-c4ccccc4)o3)no2)cc1C	14	8	-63	31*
CCOC(=O)c1c(-c2ccc(C)o2)csc1NC(=O)COC(=O)c1cc(=O)[nH]c2ccccc12	.	37*	-2	.
CC1CCN(S(=O)(=O)c2ccc3ncn(CC(=O)Nc4ccc(F)cc4Cl)c(=O)c3c2)CC1	-10	-17	-5	-18
Cc1ccccc1OCCn1cc(C(=O)c2cccs2)c2ccccc21	6	8	10	-8
CCn1c(SCC(=O)N2c3ccccc3CC2C)nnc1-c1ccc2c(c1)OCCO2 (stereo not given)	3	21	-3	73*
CC(Oc1ccc(C(C)C)cc1)C(=O)Nc1nonc1-c1ccccc1 (stereo not given)	1	-2	9	-1
Cc1cccc(C(=O)NC(Cc2ccccc2)c2nc3ccccc3n2C)c1 (stereo not given)	10	.	16	45*
COc1cnc(-c2ccccn2)nc1Sc1ccccc1Cl	5	39*	-326	87*
CCCCCCCC/C=C\CCCCCCCc1cc(O)cc(O)c1C(=O)O	0	7	1	29
O=C(COC(=O)C1(c2ccccc2F)CCCC1)Nc1ccc2c(c1)OCO2	21	41*	44*	37*
COc1ccc(Cn2cc(-c3ccc(Cl)cc3)cc(C#N)c2=O)cc1	17	14	7	42*
Cc1nn(C)cc1NC(=O)Nc1ccc(F)cc1	14	11	7	30*
O=C(Nc1ccccc1N1CCOCC1)C1CCCCN1S(=O)(=O)c1ccccc1 (stereo not given)	-13	-5	-12	1
SMILES	USP28 inh	USP17 inh	USP8 block	USP30 block
O=C(Cc1ccccc1)Nc1oc2ccccc2c(=O)c1-c1ccc2c(c1)OCO2	11	24	25	32*
COC1=CC(=O)c2c(O)c(C)c(CC(C)=O)c(O)c2C1=O	0	64*	28	-98
O=C(NC1CCC1)c1c2c(-c3ccncc3)ncnc2n2ccccc12	.	68*	-19	.
COc1cccc(NC(=O)Cn2cnc3c(sc4nc5c(cc43)COC(C)(C)C5)c2=O)c1	-23	3	-12	-81
CSCC[C@H](NC(=O)N1CCn2c1nc1ccccc12)C(=O)N[C@@H](C(=O)O)c1ccccc1	-23	-1	-14	-9
COc1cc(NCc2nc3scc(-c4ccccc4)c3c(=O)[nH]2)cc(OC)c1	-16	-4	-39	-55
CCOc1ccccc1NC(=O)Cn1c(=O)n(CCCC(=O)N2CCc3ccccc3C2)c(=O)c2ccccc21	24	15	7	45*
COc1ccc(CCNC(=O)[C@H](C)NC(=O)N2CCn3c2nc2ccccc23)cc1OC	19	20	1	30*
Cc1ccc2c(=O)c(C(=O)Nc3ccc(F)cc3)cn(CC(=O)NC3CCCC3)c2n1	-18	.	7	-47
CCC[C@H]1O[C@@H]2CC(=O)O[C@@H]2C2=C1C(=O)c1c(O)cccc1C2=O	54*	84*	-7	-19
COc1ccc(-c2nc(CNC(=O)C3CCCC3)no2)cc1	-2	0	0	-29
COc1ccc(-n2ccc(=O)c(-c3nc(-c4ccccc4F)no3)n2)cc1OC	63*	0	45*	-284
CCc1nnc(-c2ccc3ccn(CC(=O)N4CCN(c5ccccn5)CC4)c3c2)o1	31*	76*	92*	39*
Cc1ccc(Cn2nnc3c(=O)[nH]c(C4CCN(S(=O)(=O)c5ccc(S(=O)(=O)NC6CCCCC6)cc5)CC4)nc32)cc1	22	0	-20	14
Cn1cncc1-c1nnc([C@H]2CCN(Cc3ncc[nH]3)C2)o1	-5	-40	-131	-15
CN1CCCC12CCCN(C(=O)c1ccc(Cl)cc1)C2 (stereo not given)	-11	-4	-51	-3
Brc1ccc2nc(Nc3cccc4ccccc34)nc(-c3ccccc3)c2c1	-28	-61	-228	-68
c1ccc(-c2cc(NCc3cccnc3)n3nc(-c4cccnc4)nc3n2)cc1	-6	-2	-12	-12
COc1ccc(C(=O)Nc2nc3n(n2)C(c2ccccc2)CC(=O)N3)cc1 (stereo not given)	10	73*	76*	35*
Cc1ccc2c(c1)C(=O)NCC1(CCN(C(=O)Cc3ccccc3F)CC1)O2	-14	-14	0	-1
Cc1ccc(S(=O)(=O)N2CC(C(=O)NC3CCCCC3)C3(CCOCC3)C2)cc1 (stereo not given)	16	16	22	31*
Cn1c(NC(=O)c2ccco2)c(-c2cccs2)c(=O)c2ccccc21	-19	10	34*	-185
O=C(Nc1ccc(F)c(Cl)c1)c1ccc(N2CCCCS2(=O)=O)cc1Cl	52*	3	0	0
CC(C)CC[C@H]1O[C@@H](CC(=O)O)Cc2cc3c(c(O)c21)C(=O)c1sc(=O)n(C)c1C3=O	77*	78*	-18	16
O=C(CCCCn1c(=O)c2ccccc2n(CC(=O)NCCC2=CCCCC2)c1=O)NCc1ccco1	-3	10	42*	-8
COc1ccccc1-c1noc(-c2nnn(Cc3nc(-c4ccc(C)cc4)oc3C)c2C)n1	-13	-7	2	32*
COc1ccc([C@H]2[C@H](C(C)=O)N3c4ccc(Cl)cc4C=CC3C23C(=O)c2ccccc2C3=O)cc1 (stereo not given in full)	-151	-126	-133	i
Cc1ccc2c(c1)-c1onc(C(=O)NCCc3c[nH]c4ccccc34)c1CO2	7	33*	-14	-37

Source: PubChem
